Laboratory results as given in PubChem BioAssay (NCATS).
Several values for one entry are separate records, joined by “and”; a condition that tells them apart may be missing. Equal entries are not always repeated. Inconclusive results are not listed. Activity calls are given as the source filed them. Unless noted, calls follow the shape of the dose curve; as a rule, active = well fitted curve in the direction sought with a large enough effect; inconclusive = small, poorly fitted or top-dose-only effect, or another doubt; inactive = no such curve, though single readings can be large; an effect the other way counts as inactive or inconclusive.

What was measured:
[1] = molecular target: Glucocorticoid receptor (Homo sapiens) (UniProt P04150); test: GR-GFP Redistribution (AID 450;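 active = compounds whose dose series gives a full or clear partial fitted curve of increased nuclear translocation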; also: potency is read from the fitted curve at half-maximal effect); conditions: U2OS GR-GFP nuclear translocation, laser cytometry, 2 h
[2] = molecular target: Glucocorticoid receptor (Homo sapiens) (UniProt P04150); test: GR-EFC Redistribution (AID 451; calls by dose curve; also: potency is read from the fitted curve at half-maximal effect); conditions: CHO-K1 GR-EFC translocation, beta-gal luminescence, 2 h
How it was run: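 Translocation of GR-ED fusion to nuclear EA restores b-gal, read by luminescence after 1 h room-temperature detection. Engineered CHO-K1 biosensor cells, 1,000/well, exposed 2 h at 37 C to titrations up to 46 uM final.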

[3] = molecular target: Mitogen-activated protein kinase 10 (Mus musculus) (UniProt Q61831); test: JNK3 AlphaScreen Assay (AID 530; active = well fitted curve in either direction with a large enough effect, not every such curve was filed as active;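 also: kinase came from lysate of stimulated human HepG2 cells; signal reports phosphorylation of biotinylated GST-cJun 1-79 at Ser73 with 10 µM ATP; % is scaled to controls: 0 for no effect and ±100 for the full control effect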)
How it was run: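 Kinase buffer: 20 mM Tris-HCl pH 7.6, 10 mM MgCl2, 1 mM DTT, 0.1 mM Na3VO4, 0.01% Tween-20; ATP 10 uM. Substrate biotin-GST-cJun(1-79), enzyme from activated HepG2 lysates. Detection by Ser73 phospho-antibody AlphaScreen.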

[4] = molecular target: Ubiquitin carboxyl-terminal hydrolase 1 (Homo sapiens) (UniProt O94782); test: Inhibitors of USP1/UAF1: Pilot qHTS (AID 504865);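 also: rhodamine fluorescence freed from ubiquitin-rhodamine substrate followed over time; top concentration of the series differs between compounds; % is scaled to controls: 0 for no effect and ±100 for the full control effect; nearly all actives have a fitted effect of over 35% in size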
How it was run: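 Deubiquitinase activity followed as kinetic rhodamine fluorescence release from 150 nM Ub-Rho. 1 nM USP1/UAF1 with compound, after 15 min room-temperature preincubation, in HEPES pH 7.8 buffer containing TCEP, EDTA, BSA and Tween-20.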

[5] = molecular target: DNA dC->dU-editing enzyme APOBEC-3G (Homo sapiens) (UniProt Q9HC16); test: qHTS for inhibitors of Vif-A3G interactions: Validation (AID 588379); also: 0% is about no effect
How it was run: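 Yellow fluorescence (Ex 488, Em 500-530) of Vif-coexpressing HeLa A3G-eYFP cells, scanned by Acumen cytometer, reports blocked A3G degradation. Cells plated at 700/well overnight at 37 deg C before compound addition, then a further overnight compound incubation at 37 deg C.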

[6] = tested on: Zika virus NS2B-NS3 protease; test: Primary screen GU AMC qHTS for Zika virus inhibitors (AID 1347154);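 also: 0% = no-inhibitor control and -100% = no-enzyme control; nearly all actives have a fitted effect of over 70% in size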
How it was run: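 Fluorogenic AMC-substrate cleavage by noncovalent NS2B-NS3 protease complex (25 nM, pH 8.0 Tris buffer with Tween 20) followed for 15 minutes at room temperature (~20% conversion). Percent inhibition from ex340/em450 signal change, fitted by 4-parameter Hill equation.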

[7] = Primary qHTS for small molecule stabilizers of the endoplasmic reticulum resident proteome: Secreted ER Calcium Modulated Protein (SERCaMP) assay (AID 1508630); also: % is scaled to controls: 0 for no effect and ±100 for the full control effect
How it was run: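 The SH-SY5Y reporter protocol was run at 3 concentrations up to 38.3 uM (primary) or 11 concentrations (follow-up): 16 h compound, 100 nM thapsigargin for 4 h, then extracellular luciferase luminescence.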

[8] = molecular target: Cytochrome P450 1A2 (Homo sapiens) (UniProt P05177); test: p450-cyp1a2 (AID 410; calls by dose curve; also: potency is read from the fitted curve at half-maximal effect;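 as to activity change, negative = inhibition: -100% = full effect of reference inhibitor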)
How it was run: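 20nM CYP1A2, 100uM Luciferin-ME (=Km), 100mM KPO4; cpd 10 min RT; +NADPH regen, 60 min RT; stop/detect 20 min; luminescence. Normalized to furafylline 57 uM = full inhibition.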

[9] = molecular target: 3',5'-cyclic-AMP phosphodiesterase 4B (Homo sapiens) (UniProt Q07343); test: qHTS Assay for Inhibitors of PDE-IV (AID 607; active = well fitted activation curve with a large enough effect in the main read-out, with a control signal flat, not every such curve was filed as active; also: % of control where 0% means no effect)
How it was run: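 HEK293 ACTOne cells with CNG channel (1000/well), endogenous PDE4; membrane potential dye, compounds up to 22.9 uM final. Fluorescence Ex 535/Em 590; RO 20-1724 (100 uM final) as reference.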

[10] = qHTS Assay for Lipid Storage Modulators (AID 1519; calls by dose curve; as to activity change, negative = inhibition: % is scaled to controls: 0 for no effect and ±100 for the full control effect); conditions: Drosophila S3 cells, BODIPY lipid droplet/cell ratio, laser cytometry, cells loaded with oleic acid
How it was run: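 Cells seeded at 5,000 per well were treated with compounds over a concentration series and loaded with oleic acid (400 uM, as added). Lipid droplet fluorescence (488 nm excitation, 500-530 nm channel) was read by laser-scanning cytometry and normalized to 20 uM Triacsin C.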

[11] = molecular target: Cytochrome P450 3A4 (Homo sapiens) (UniProt P08684); test: qHTS Assay for Activators of Cytochrome P450 3A4 (AID 885); also: nearly all actives have a fitted effect of over 65% in size
How it was run: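 Human CYP3A4 dealkylates Luciferin-PPXE to luciferin, which luciferase detection converts to light. Substrate was at its KM (25uM), buffer 200mM KPO4, reaction 60 min at RT.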

[12] = tested on: Zika virus NS2B-NS3 protease (linked construct); test: Primary screen NINDS Rhodamine qHTS for Zika virus inhibitors (AID 1347160); also: nearly all actives have a fitted effect of over 55% in size; also: potency is read from the fitted curve at half-maximal effect; as to activity change, negative = inhibition: % is scaled to controls: 0 for no effect and ±100 for the full control effect
How it was run: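 Each compound, titrated, sat 15 min with 25 nM linked protease before 1.5 microM Rhodamine110 substrate went in. Fluorescence gain over the next 15 min, in pH 8.0 Tris with Tween 20, gave Hill-fitted curves.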

[13] = OV-KATE Cancer Cell Toxicity qHTS against the NCATS CANVASS Library (AID 1347345); also: potency is read from the fitted curve at half-maximal effect
How it was run: (§1)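 ATP content after 72 h treatment, detected by CellTiter-Glo luminescence (15min room-temperature development), reflects cell viability. Wells contained 1000 cells and received compounds at 11 concentrations.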

[14] = HPAF-II Cancer Cell Toxicity qHTS against the NCATS CANVASS Library (AID 1347346); also: nearly all actives have a fitted effect of over 55% in size; also: potency is read from the fitted curve at half-maximal effect
How it was run: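 1000 HPAF-II cells/well; 4 h pre-incubation; 11-pnt compound titration; 72 h, 37 degrees C/5% CO2; CellTiter-Glo, 15 min RT; luminescence read.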

[15] = OV-SAHO Cancer Cell Toxicity qHTS against the NCATS CANVASS Library (AID 1347348); also: nearly all actives have a fitted effect of over 55% in size; also: potency is read from the fitted curve at half-maximal effect
How it was run: as §1

[16] = Panc-1005 Cancer Cell Toxicity qHTS against the NCATS CANVASS Library (AID 1347349); also: nearly all actives have a fitted effect of over 60% in size; also: potency is read from the fitted curve at half-maximal effect
How it was run: as §1

[17] = U-118MG Cancer Cell Toxicity qHTS against the NCATS CANVASS Library (AID 1347351); also: potency is read from the fitted curve at half-maximal effect
How it was run: as §1

[18] = COV-362 Cancer Cell Toxicity qHTS against the NCATS CANVASS Library (AID 1347352); also: potency is read from the fitted curve at half-maximal effect
How it was run: (§2)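 1000 cells/well, 4 h pre-incubation 37 °C/5% CO2; 11-pnt titration; 72 h; CellTiter-Glo 15 min RT, luminescence.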

[19] = UWB1.289-WTBRCA1 Cancer Cell Toxicity qHTS against the NCATS CANVASS Library (AID 1347354); also: potency is read from the fitted curve at half-maximal effect
How it was run: as §2

[20] = HEK293 24hr Apoptosis Induction qHTS against the NCATS CANVASS Library (AID 1347359); also: potency is read from the fitted curve at half-maximal effect; as to activation: 0% is about no effect
How it was run: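 Caspase-3/7 activation measured as luminescence from the DEVD-based Caspase-Glo reagent, 15 min at room temperature, following 24-hour compound treatment of HEK293 cells.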

[21] = measured here: cell count channel max response
[22] = measured here: lipid channel max response

Sequence of Glucocorticoid receptor (Homo sapiens) (P04150 whole entry, looked up, the tested form may be a part): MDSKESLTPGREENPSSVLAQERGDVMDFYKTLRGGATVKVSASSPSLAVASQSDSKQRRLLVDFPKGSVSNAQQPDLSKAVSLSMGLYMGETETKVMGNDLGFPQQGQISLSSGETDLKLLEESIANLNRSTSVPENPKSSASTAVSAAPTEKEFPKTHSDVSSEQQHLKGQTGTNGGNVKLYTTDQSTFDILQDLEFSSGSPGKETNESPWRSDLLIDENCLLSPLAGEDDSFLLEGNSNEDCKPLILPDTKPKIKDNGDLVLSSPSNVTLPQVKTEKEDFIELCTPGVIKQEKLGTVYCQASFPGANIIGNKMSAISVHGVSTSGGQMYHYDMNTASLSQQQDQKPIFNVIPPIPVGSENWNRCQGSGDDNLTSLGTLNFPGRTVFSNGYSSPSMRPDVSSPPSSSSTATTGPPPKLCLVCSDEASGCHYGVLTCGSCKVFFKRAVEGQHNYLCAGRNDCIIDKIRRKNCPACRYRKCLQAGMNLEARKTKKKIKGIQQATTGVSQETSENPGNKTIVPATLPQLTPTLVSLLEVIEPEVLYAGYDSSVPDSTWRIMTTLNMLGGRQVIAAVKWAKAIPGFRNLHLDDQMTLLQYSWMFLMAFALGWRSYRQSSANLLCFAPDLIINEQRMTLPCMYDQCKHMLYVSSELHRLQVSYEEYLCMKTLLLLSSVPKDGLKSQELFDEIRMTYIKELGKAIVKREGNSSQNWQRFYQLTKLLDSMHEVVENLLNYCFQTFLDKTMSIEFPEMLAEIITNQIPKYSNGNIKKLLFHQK
Sequence of Ubiquitin carboxyl-terminal hydrolase 1 (Homo sapiens) (O94782 whole entry, looked up): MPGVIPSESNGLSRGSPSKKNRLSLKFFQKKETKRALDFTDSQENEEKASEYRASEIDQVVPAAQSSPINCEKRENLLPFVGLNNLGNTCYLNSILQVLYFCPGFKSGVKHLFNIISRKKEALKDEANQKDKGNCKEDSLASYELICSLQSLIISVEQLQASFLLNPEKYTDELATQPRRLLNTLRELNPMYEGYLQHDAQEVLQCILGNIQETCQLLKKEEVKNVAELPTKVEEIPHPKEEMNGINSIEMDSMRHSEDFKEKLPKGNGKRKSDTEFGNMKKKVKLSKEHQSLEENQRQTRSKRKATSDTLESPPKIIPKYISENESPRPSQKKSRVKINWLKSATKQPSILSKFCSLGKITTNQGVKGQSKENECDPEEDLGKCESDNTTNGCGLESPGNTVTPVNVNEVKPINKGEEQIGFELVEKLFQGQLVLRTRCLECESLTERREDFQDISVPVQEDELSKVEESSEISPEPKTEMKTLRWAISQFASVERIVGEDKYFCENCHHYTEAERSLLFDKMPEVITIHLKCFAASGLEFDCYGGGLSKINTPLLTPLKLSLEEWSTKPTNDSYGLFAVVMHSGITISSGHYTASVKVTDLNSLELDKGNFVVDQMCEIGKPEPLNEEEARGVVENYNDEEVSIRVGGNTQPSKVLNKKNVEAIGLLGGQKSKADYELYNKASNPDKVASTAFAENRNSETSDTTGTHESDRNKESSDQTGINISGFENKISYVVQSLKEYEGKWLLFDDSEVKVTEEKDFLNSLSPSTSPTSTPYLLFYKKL
Sequence of DNA dC->dU-editing enzyme APOBEC-3G (Homo sapiens) (Q9HC16 whole entry, looked up): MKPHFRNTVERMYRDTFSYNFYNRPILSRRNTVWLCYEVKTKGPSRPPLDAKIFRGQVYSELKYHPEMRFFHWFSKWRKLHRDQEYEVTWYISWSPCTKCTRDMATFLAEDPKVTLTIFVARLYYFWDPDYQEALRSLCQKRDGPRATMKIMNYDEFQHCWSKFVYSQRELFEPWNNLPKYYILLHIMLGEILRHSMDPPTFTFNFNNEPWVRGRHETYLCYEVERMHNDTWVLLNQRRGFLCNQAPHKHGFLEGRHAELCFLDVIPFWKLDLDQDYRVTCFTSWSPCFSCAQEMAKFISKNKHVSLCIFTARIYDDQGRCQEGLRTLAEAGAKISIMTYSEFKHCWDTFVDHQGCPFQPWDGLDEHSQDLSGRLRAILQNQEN
Sequence of 3',5'-cyclic-AMP phosphodiesterase 4B (Homo sapiens) (Q07343 whole entry, looked up): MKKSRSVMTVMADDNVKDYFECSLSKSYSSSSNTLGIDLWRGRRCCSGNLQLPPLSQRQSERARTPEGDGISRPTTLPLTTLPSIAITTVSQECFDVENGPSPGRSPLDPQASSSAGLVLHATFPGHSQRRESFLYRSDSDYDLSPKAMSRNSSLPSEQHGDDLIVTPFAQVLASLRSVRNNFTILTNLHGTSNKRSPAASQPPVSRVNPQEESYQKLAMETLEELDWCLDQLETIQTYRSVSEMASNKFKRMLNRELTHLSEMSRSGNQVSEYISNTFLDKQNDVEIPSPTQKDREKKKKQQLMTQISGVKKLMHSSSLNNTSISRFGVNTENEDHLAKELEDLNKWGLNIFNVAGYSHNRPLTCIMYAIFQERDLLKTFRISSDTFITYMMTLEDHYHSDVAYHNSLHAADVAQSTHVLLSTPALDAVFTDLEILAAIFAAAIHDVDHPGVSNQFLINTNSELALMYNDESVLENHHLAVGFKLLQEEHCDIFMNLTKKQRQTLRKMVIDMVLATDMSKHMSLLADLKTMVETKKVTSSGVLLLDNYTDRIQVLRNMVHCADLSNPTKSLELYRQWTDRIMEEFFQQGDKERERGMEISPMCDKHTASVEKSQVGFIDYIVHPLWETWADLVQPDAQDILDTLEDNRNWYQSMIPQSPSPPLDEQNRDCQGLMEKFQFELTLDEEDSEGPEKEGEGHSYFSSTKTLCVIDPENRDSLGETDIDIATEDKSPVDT
Sequence of Cytochrome P450 3A4 (Homo sapiens) (P08684 whole entry, looked up): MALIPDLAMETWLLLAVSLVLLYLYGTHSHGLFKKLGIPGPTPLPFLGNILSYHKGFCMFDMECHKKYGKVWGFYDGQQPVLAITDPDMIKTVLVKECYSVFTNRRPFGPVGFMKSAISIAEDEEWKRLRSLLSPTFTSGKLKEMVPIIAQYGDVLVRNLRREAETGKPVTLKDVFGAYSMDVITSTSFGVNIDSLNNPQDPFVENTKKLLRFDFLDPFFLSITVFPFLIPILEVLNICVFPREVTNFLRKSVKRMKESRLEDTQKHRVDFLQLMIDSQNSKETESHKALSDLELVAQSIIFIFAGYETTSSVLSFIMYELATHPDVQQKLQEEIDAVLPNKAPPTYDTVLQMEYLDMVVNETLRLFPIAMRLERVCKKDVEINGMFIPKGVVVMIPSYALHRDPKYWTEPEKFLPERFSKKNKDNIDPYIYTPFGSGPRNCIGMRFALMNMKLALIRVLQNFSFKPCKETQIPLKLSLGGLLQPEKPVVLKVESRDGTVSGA
Sequence of Cytochrome P450 1A2 (Homo sapiens) (P05177 whole entry, looked up): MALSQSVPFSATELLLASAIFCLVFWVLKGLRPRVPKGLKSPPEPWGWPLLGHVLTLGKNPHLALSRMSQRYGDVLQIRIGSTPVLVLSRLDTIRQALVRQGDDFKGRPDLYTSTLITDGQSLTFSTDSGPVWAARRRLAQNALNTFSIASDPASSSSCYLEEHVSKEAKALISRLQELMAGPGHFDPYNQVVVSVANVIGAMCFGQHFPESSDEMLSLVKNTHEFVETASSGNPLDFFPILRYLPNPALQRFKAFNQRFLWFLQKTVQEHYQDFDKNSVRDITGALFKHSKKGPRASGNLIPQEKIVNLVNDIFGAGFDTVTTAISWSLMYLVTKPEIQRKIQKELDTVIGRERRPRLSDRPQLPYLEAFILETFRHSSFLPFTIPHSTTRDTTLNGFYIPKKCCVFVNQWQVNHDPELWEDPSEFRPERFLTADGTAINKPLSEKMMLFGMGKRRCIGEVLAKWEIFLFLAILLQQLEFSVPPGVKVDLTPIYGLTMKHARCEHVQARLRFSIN

O=C1Nc2cc(Cl)c(Cl)cc2N2CCNC[C@H]12
inactive: Potency [1] > 46 µM | Potency [2] > 46 µM | outcome [3] | Potency [4] | Potency [5] | Potency [6] | Potency [7]

NC[C@@H](CC(=O)O)c1ccc(Cl)cc1
10.6%: max response [10, 22]
11.7%: max response [10, 21]
inactive: Potency [8] | Potency [1] > 20.6 µM and > 46 µM | Potency [2] > 20.6 µM and > 46 µM | outcome [3] | Potency [9] | activity change, negative = inhibition ([10]; at 25.7 µM (top of the series)) 0.101% | Potency [5] | Potency [6]

CCN1C[C@]2(C)CC[C@H](O)[C@@]34C5C[C@@H]6[C@@H](OC)C[C@@](O)(C5[C@H]6O)[C@@H](CC23)[C@@H]14 (stereo not given in full)
inactive: activity change, negative = inhibition ([10]; at 57.5 µM (top of the series)) 1.68% | Potency [5] | Potency [6]
-11%: max response [10, 22]
-11.5%: max response [10, 21]

CCCCC[C@H]1C(=O)O[C@H](C)[C@H](NC(=O)c2cccc(NC=O)c2O)C(=O)O[C@@H](C)[C@@H]1OC(=O)CC(C)C
inactive: Potency [6] | Potency [7]

NC[C@H](CC(=O)O)c1ccc(Cl)cc1
inactive: Potency [1] > 46 µM | Potency [2] > 46 µM | outcome [3] | Potency [9] | activity change, negative = inhibition ([10]; at 57.5 µM (top of the series)) 2.02% | Potency [5] | Potency [6]
19.1%: max response [10, 22]
12.8%: max response [10, 21]

C=CCN1CC[C@]23c4c5ccc(O)c4O[C@@H]2C(=O)CC[C@]3(O)[C@H]1C5
1.84% and 18.9%: max response [10, 21]
inactive: outcome [3] | Potency [9] | activity change, negative = inhibition ([10]; at 25.7 µM (top of the series)) -1.11% | activity change, negative = inhibition ([10]; at 57.5 µM (top of the series)) 5.83% | Potency [4] | Potency [5] | Potency [6]
3.55% and 28.2%: max response [10, 22]

CN1[C@@H]2CC[C@H]1CC(OC(=O)N1Cc3ccccc3NC1=O)C2 (stereo not given in full)
inactive: Potency [6] | Potency [7]

CCCCCCCCCOc1ccc2[nH]cc(CCN)c2c1
active: Potency [8] 0.0398 µM
inactive: Potency [1] > 46 µM | Potency [9] | Potency [11] | Potency [5] | Potency [6] | Potency [7]

CCOC(OCC)P(=O)(O)CCCN
inactive: Potency [1] > 46 µM | outcome [3] | Potency [4] | Potency [5] | Potency [6] | Potency [7]

CCN1C[C@]2(COC(=O)c3ccccc3N3C(=O)C[C@H](C)C3=O)CC[C@H](OC)[C@@]34[C@@H]5C[C@H]6[C@H](OC)[C@H]5[C@](O)(C[C@@H]6OC)[C@@](O)([C@@H](OC)[C@@H]23)[C@@H]14
inactive: Potency [1] > 46 µM | Potency [2] > 46 µM | Potency [4] | Potency [5] | Potency [6] | Potency [7]

CN(C(=O)Cc1ccc(Cl)c(Cl)c1)[C@H](CN1CCCC1)c1cccc(N=C=S)c1
inactive: Potency [1] > 46 µM | Potency [2] > 46 µM | outcome [3] | Potency [9] | Potency [5] | Potency [6] | Potency [7]

CO[C@@H](/C=C/CC/C=C/C(=O)O)[C@@H](O)[C@H](C)[C@@H](O)/C(C)=C/[C@H](C)C(=O)CCCC1CC(=O)NC(=O)C1
inactive: Potency [12] | Potency [13] | Potency [14] | Potency [15] | Potency [16] | Potency [17] | Potency [18] | Potency [19] | Potency [20]

CC1=CC2CC[C@@H]3[C@@H](C)C[C@H](C)[C@@H](C1)N23 (stereo not given in full)
inactive: Potency [12] | Potency [13] | Potency [14] | Potency [15] | Potency [16] | Potency [17] | Potency [18] | Potency [19] | Potency [20]

CN[C@@H]1C[C@H](c2ccc(Cl)c(Cl)c2)c2ccccc21
inactive: Potency [1] > 46 µM | Potency [2] > 46 µM | Potency [5] | Potency [6]

CC1(C)N(O)C(c2ccc(C(=O)O)cc2)=[N+]([O-])C1(C)C
inactive: Potency [1] > 46 µM | Potency [2] > 46 µM | outcome [3] | Potency [5] | Potency [6]
active: Potency [8] 31.6 µM

CC1=CC(=O)C2=C(C)C[C@H](O)[C@@H]3[C@H](OC(=O)[C@@H]3C)[C@@H]12
active: Potency [12] 49.3 µM
inactive: Potency [13] | Potency [14] | Potency [15] | Potency [16] | Potency [17] | Potency [18] | Potency [19] | Potency [20]

CC[N@@+]1([O-])C[C@]2(C)CC[C@@H](O)[C@@]34C5C[C@H]6CC[C@@]5(C(C[C@H]23)C41)[C@H](O)[C@@]6(O)CO (stereo not given in full)
inactive: Potency [13] | Potency [14] | Potency [15] | Potency [16] | Potency [17] | Potency [18] | Potency [19] | Potency [20]
active: Potency [12] 49.3 µM

C[C@@H]1CC[C@@H](c2ccoc2)N2C[C@@]3(CC[C@@H]12)CS[C@@]1(CC[C@H]2[C@H](C)CC[C@@H](c4ccoc4)N2[C@@H]1O)C3
active: Potency [12] 31.1 µM | Potency [13] 7.47 µM | Potency [14] 2.98 µM | Potency [15] 5.94 µM | Potency [16] 5.3 µM | Potency [17] 8.41 µM | Potency [18] 7.47 µM | Potency [19] 8.38 µM | Potency [20] 10.5 µM

CCCC(=O)OCC[N+](C)(C)C
inactive: Potency [1] > 20.6 µM | Potency [6]

O=C(CCCN1CCC2(CC1)C(=O)N(Cc1cccc(F)c1)CN2c1ccccc1)c1ccc(F)cc1
inactive: Potency [1] > 46 µM | Potency [2] > 46 µM | Potency [11] | Potency [5] | Potency [6]

COc1ccc(C23Oc4cc(OC)cc(OC)c4[C@](O)([C@H](c4ccccc4)C2C(=O)NCCCCNC(=O)c2ccccc2)[C@@H]3O)cc1 (stereo not given in full)
active: Potency [12] 49.3 µM
inactive: Potency [13] | Potency [14] | Potency [15] | Potency [16] | Potency [17] | Potency [18] | Potency [19] | Potency [20]

CN(C)c1ccc(/C=C2\CCCN=C2c2cccnc2)cc1
inactive: Potency [11] | Potency [6]

O[C@@H](Cc1ccncc1)C(Cl)(Cl)Cl
inactive: Potency [1] > 46 µM | Potency [2] > 46 µM | outcome [3] | Potency [9] | Potency [4] | Potency [5] | Potency [6]
